“And” between values parts separate entries of the source, which are not always exact repeats. Equal entries are not always repeated. Results filed as inconclusive are left out. The source made the active and inactive calls. The call rests on the fitted dose curve; in most records, active means well fitted curve in the direction sought with a large enough effect; inconclusive means small, poorly fitted or top-dose-only effect, or another doubt; inactive means no such curve, though single readings can be large; an effect the other way counts as inactive or inconclusive.
Columns and labels:
[1] = molecular target: Cellular tumor antigen p53 (Homo sapiens) (UniProt P04637); assay: Primary qHTS for small molecule compounds that upregulate eGFP-tagged delta133p53alpha (in N-terminal) cells. (AID 2060322); settings: NCI-H358 eGFP-delta133p53alpha fluorescence, 24 h; activation: hits give high values;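 further: 0% = DMSO vehicle and 100% = reference activator; nearly all actives have a fitted effect of over 75% in size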
Chain of Cellular tumor antigen p53 (Homo sapiens) (P04637 whole entry, looked up): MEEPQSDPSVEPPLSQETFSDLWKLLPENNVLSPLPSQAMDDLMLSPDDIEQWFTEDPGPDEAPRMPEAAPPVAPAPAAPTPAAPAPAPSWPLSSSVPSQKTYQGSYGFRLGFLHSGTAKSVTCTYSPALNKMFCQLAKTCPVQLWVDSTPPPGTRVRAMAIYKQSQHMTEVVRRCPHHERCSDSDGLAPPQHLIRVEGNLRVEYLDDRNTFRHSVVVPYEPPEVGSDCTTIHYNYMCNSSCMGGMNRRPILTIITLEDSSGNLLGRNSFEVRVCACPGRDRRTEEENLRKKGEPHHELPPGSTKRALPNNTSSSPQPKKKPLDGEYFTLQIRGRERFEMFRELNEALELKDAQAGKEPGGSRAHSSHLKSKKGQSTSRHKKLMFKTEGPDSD
How it was run: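 NCI-H358 cells pre-induced 24 h with 10 ng/ml doxycycline to express N-terminal eGFP-delta133p53alpha, then dosed 24 h at 37C without doxycycline; fixed, Hoechst-stained, GFP intensity by laser scanning cytometry, normalized to DMSO (0%) and 57.5 uM 5-azacytidine (100%).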

[2] = molecular target: Aldehyde dehydrogenase, mitochondrial (Homo sapiens) (UniProt P05091); assay: qHTS for Inhibitors of the Aldehyde Dehydrogenase Family (ALDH2) Primary screen (AID 2061308); settings: ALDH2 enzyme inhibition qHTS, 1536-well; series mostly up to 56 µM;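 further: plate controls were vehicle for no effect and reference inhibitor for full effect; nearly all actives have a fitted effect of over 55% in size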
[3] = molecular target: Retinaldehyde dehydrogenase 3 (Homo sapiens) (UniProt P47895); assay: qHTS for Inhibitors of the Aldehyde Dehydrogenase Family (ALDH1A3) Primary screen (AID 2061315); settings: ALDH inhibition qHTS; series mostly up to 56 µM;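 further: plate controls were DMSO vehicle for no effect and reference inhibitor for full effect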

O=S(=O)(O)c1ccc(Nc2ncnc3c2ncn3[C@@H]2O[C@H](CO)[C@@H](O)[C@H]2O)cc1
inactive: activation [1] -3% | Potency [2] | Potency [3]

O=C(OCCOCCO)c1ccccc1Nc1cccc(C(F)(F)F)c1
inactive: activation [1] -13% and -1.67% | Potency [2] | Potency [3]

CC(=O)O[C@H]1CC[C@@]2(C)C(CC[C@@H](C)[C@]23Cc2c(O)cc4c(c2O3)CN([C@@H](CCC(=O)O)C(=O)O)C4=O)C1(C)C (stereo not given in full)
inactive: activation [1] 0.763% | Potency [2] | Potency [3]

CCC/C=C/C(=O)O[C@H]1CC(C)(C)CC2[C@]13[C@H](O)O[C@@]21CCC2[C@@]4(C)CC[C@H](O[C@@H]5O[C@H](C(=O)O)[C@@H](O)[C@H](O[C@@H]6O[C@H](CO)[C@H](O)[C@H](O)[C@H]6O[C@@H]6O[C@@H](C)[C@H](O)[C@@H](O)[C@H]6O[C@@H]6OC[C@](O)(CO)[C@H]6O)[C@H]5O[C@@H]5O[C@H](CO)[C@H](O)[C@H](O)[C@H]5O)C(C)(C)C4CC[C@@]2(C)[C@]1(C)C[C@H]3OC(C)=O (stereo not given in full)
inactive: activation [1] -4.58% | activity change, negative = inhibition [2] 3.01% [at 11.2 µM] | activity change, negative = inhibition [3] 13.9% [at 11.2 µM]

CC(C)=CCC[C@](C)(O[C@@H]1O[C@H](CO[C@@H]2O[C@H](CO)[C@@H](O)[C@H](O)[C@H]2O)[C@@H](O)[C@H](O)[C@H]1O)C1CC[C@]2(C)[C@@H]1[C@H](O)CC1[C@@]3(C)CC[C@H](O[C@@H]4O[C@H](CO)[C@@H](O)[C@H](O)[C@H]4O[C@@H]4O[C@H](CO)[C@@H](O)[C@H](O)[C@H]4O)C(C)(C)[C@@H]3CC[C@]12C (stereo not given in full)
inactive: activation [1] -6.25% | Potency [2] | Potency [3]

Source: PubChem BioAssay (NCATS)
